From PubChem BioAssay (NCATS) come the findings set out here.

Results filed as inconclusive are left out. Activity calls are given as the source filed them. Calls come from the whole dose curve; as a rule, active = well fitted activation curve with a large enough effect; inconclusive = small, poorly fitted or top-dose-only effect; inactive = no such curve, though single readings can be large or run the other way.
Potency is the fitted concentration of half-maximal effect.

Sequence of Cellular tumor antigen p53 (Homo sapiens) (P04637 whole entry, looked up): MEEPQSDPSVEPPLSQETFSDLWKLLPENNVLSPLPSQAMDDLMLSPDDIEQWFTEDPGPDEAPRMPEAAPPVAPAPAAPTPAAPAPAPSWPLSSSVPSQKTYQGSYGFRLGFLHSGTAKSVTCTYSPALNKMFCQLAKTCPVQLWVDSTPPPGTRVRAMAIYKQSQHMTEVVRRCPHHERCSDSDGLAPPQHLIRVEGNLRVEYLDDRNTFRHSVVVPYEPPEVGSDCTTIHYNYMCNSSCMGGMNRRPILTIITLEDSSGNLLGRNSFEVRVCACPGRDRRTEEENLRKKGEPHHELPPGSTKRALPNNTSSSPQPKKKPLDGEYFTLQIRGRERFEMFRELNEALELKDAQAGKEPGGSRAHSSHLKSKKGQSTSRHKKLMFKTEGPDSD

For this test, the target named is Cellular tumor antigen p53 (Homo sapiens) (UniProt P04637). Kind of test: Primary qHTS for small molecule compounds that upregulate eGFP-tagged delta133p53alpha (in N-terminal) cells. (AID 2060322).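 For activation: cells pre-induced with doxycycline then dosed without doxycycline; series mostly up to about 56 µM; 0% = DMSO vehicle and 100% = reference activator.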 Note: nearly all actives have a fitted effect of over 75% in size. Particulars: NCI-H358 eGFP-delta133p53alpha fluorescence, 24 h; activation: stronger effect = higher value. In short, it runs like this:
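NCI-H358 cells pre-induced 24 h with 10 ng/ml doxycycline for eGFP-delta133p53alpha, plated dox-free and exposed 24 h at 37C to titrated compounds. Fixed, Hoechst-stained; gated GFP peak intensity by laser scanning cytometry, normalized to DMSO (0%) and 57.5 uM 5-azacytidine (100%).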
A general note: In qHTS, concentration-response curves come from the screen itself.
With `Cc1ccc(-c2nc3ccc(C)cn3c2CC(=O)N(C)C)cc1`, the activation is -32.2% (inactive).

Turning to `CCN(CC)Cc1nccn1-c1ccc([N+](=O)[O-])cc1C(=O)c1ccccc1Cl`, the activation is -4.18% (inactive).

As for `CC(C(O)c1ccccc1)N(C)C/C=C/c1ccccc1` (configuration not stated), the activation was -4.18% (inactive). Same read-out and setting: the same measure for `Cc1nc(-c2ccc(-c3ccc(C(=O)N4CCc5cc6c(cc54)C4(CCN(C)CC4)CO6)cc3)c(C)c2)no1`: -21.1% (inactive).

`CO[C@H]1CCC(O[C@H]2C[C@H]([C@]3(C)CC[C@]4(C[C@H](O)[C@@H](C)[C@@H]([C@@H](C)C=C(C)C(=O)[C@H](C)C[C@H](C)C(=O)O)O4)O3)O[C@]3(O[C@@H]([C@H]4O[C@@](O)(CO)[C@H](C)C[C@H]4C)C[C@H]3C)[C@H]2C)O[C@H]1C` (some centres not stated): the activation is 20.4% (inactive).

Take `C[C@]12CCC(=O)C=C1CC[C@@H]1[C@H]3CC[C@](C)(O)[C@@]3(C)CC[C@@H]12`: the Potency is 50.9 µM (active). As for `Nc1nc(N)nc(NC2CC2)n1`, the activation was 5.02% (inactive). For `CC[n+]1c(-c2ccccc2)c2cc(N)ccc2c2ccc(N)cc21`, the Potency is 19.5 µM (active). For `O=C(O)c1ccc2[nH]cc(CCCCN3CC=C(c4ccccc4)CC3)c2c1`, the activation is -5.08% (inactive).

For the molecule `CCOC(=O)c1cncn1[C@H](C)c1ccccc1`, the activation is -12.5% (inactive). As for `C[C@]12CCC(=O)C(O)=C1CC[C@@H]1[C@H]3CCC(=O)[C@@]3(C)CC[C@@H]12`, the activation was -8.48% (inactive). The same measure, in the same setting: the same measure for `CC(=O)C1CCOC1=O` (configuration not stated): -9.21% (inactive). On the same count and under the same terms, the result for `O=c1c(C2CC(c3ccc(-c4ccc(Br)cc4)cc3)Cc3ccccc32)c(O)sc2ccccc12` (configuration not stated) reads -13% (inactive); that for `C=CCC1=C(C)C(OC(=O)C2C(C=C(C)C)C2(C)C)CC1=O` (configuration not stated), 18.6% (inactive); that for `C[C@]12CC[C@H]3[C@@H](CCC4=CC(=O)CC[C@@]43C)[C@@H]1CC[C@@H]2C(=O)O`, 1.69% (inactive). The same measure, in the same setting: the same measure for `COc1ccc(CN2CCNCC2)c(OC)c1OC`: -13% (inactive); for `CCN1CCCC1CNC(=O)C(O)(c1ccccc1)c1ccccc1` (configuration not stated): -15.1% (inactive). Regarding `C1CN2CCC1CC2`, the activation was -19.2% (inactive). For `COC(C)(C)CCCC(C)C/C=C/C(C)=C/C(=O)OC(C)C` (configuration not stated), the activation is -11.9% (inactive).

Consider `Nc1ccccc1C(=O)OCC(O)CO` (configuration not stated), for which the activation was -5.02% (inactive).

For the molecule `CCOP(=S)(OCC)Oc1cc(C)nc(C(C)C)n1`, the activation is -8.37% (inactive).

In the case of `CCCCCCC(=O)CCCCCC/C=C/C[C@@H](O)[C@H](O)[C@@](N)(CO)C(=O)O`, the activation was 5.86% (inactive).
